Only some compounds are listed: those with a hit (about 21% of all), similar ones and a draw of the others.
Pf growth 96h: Primary qHTS for delayed death inhibitors of the malarial parasite plastid, 96 hour incubation. P. falciparum luciferase reporter growth, 96 h. Potency, µM (titrated, usually from 28.7 µM), usual class: inhibitors. hit rate 6.9% among 320,000. AID 504834, 2011
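Infected RBCs, 2% Hct / 0.05% parasitemia final; luciferase-reporter P. falciparum; cpd 96 h, 37 C, 5% CO2; luciferase detection reagent; luminescence.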
HCMV inh: qHTS Assay for inhibitors of the human cytomegalovirus (HCMV); HFF cells, HCMV-luciferase reporter, 72 h; active compounds read low; AID 1259415, 2018; hit rate 4.5% among 410,000; activity change, negative = inhibition, % at 57.5 µM; in the data active = activity change below about -60%; inconclusive = no clear call, values can overlap the other calls; inactive = above about -39%
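Inhibition of viral replication was scored as loss of reporter luminescence in HFFs infected with HCMV-luciferase (MOI 1 PFU/cell) for 72 h; compounds tested at 2 doses, normalized to buffer and Salinomycin controls.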
CHX counter: Cycloheximide Counterscreen for Small Molecule Inhibitors of Shiga Toxin; cell reporter, cycloheximide protein synthesis inhibition counterscreen; max response, %; hit rate 12% among 300,000; in the data active = max response mostly above about 13%, no sharp cut-off; inactive = mostly below about 14%; note: read at 38.3 µM for the half of the compounds with a filed dose
Pf growth 48h: Primary qHTS for delayed death inhibitors of the malarial parasite plastid, 48 hour incubation; hit rate 5.9% among 310,000; Potency, µM (titrated, usually from 28.7 µM), most hits filed as inhibitors; P. falciparum luciferase growth in erythrocytes, 48 h
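Luciferase-expressing parasites in RBCs, 2% Hct / 0.1% parasitemia final; RPMI 1640 + 0.5% Albumax; 37 C, 5% CO2, one generation; luminescence read-out, lower signal = inhibition.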
HCV inhibitor: qHTS Assay for Inhibitors of Hepatitis C Virus (HCV); Huh7.5.1 HCVcc-Cre infection, luciferase reporter, 44 h; Potency, µM (doses to about 41.8 µM), actives largely listed as inhibitors; hit rate 3.4% among 340,000
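Infectious HCVcc-Cre (~0.5 moi) was added to cells just after compound, with cells seeded 4 h earlier at 1,000 per well. Luciferase activity after 44 h culture reported infection; substrate was incubated 15 min at room temperature before reading.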
Shiga toxin inh: A qHTS for Small Molecule Inhibitors of Shiga Toxin; hit rate 9.2% among 290,000; Vero cells, Shiga toxin protein synthesis inhibition reporter; inhibition, % at 38.7 µM; in the data active = inhibition mostly above about 28%, no sharp cut-off; inactive = mostly below about 43%
Of the large screens only hits and unclear results are named; the others gave an inactive call. Unless noted, calls come from the whole dose curve; as a rule, active = well fitted inhibition curve with a large enough effect; inconclusive = small, poorly fitted or top-dose-only effect, or another doubt; inactive = no such curve, though single readings can be large or run the other way.

CC(C)(C)N(C(=O)Cn1nnc(-c2ccc(F)cc2)n1)C(C(=O)NC1CCCC1)c1ccncc1 (stereo not given)	Pf growth 96h 8.3µM, Pf growth 48h inconclusive
CC(=O)c1c(C)[nH]c(C(=O)CSc2nnc(-c3ccccc3)o2)c1C	Pf growth 96h inconclusive, Pf growth 48h inconclusive, HCV inhibitor 8.9µM
O=C(NCC(=O)N1CCN(Cc2ccccc2)CC1)c1cc(Cl)cc([N+](=O)[O-])c1	HCMV inh -86, HCV inhibitor inconclusive (no result: Pf growth 96h, CHX counter, Pf growth 48h, Shiga toxin inh)
COc1cc(C2CC(=O)N(CC(=O)NCC3CCCO3)c3ccccc3S2)cc(OC)c1OC (stereo not given)	Pf growth 48h inconclusive
Cn1c(N)c(C(=O)Nc2ccc3ccccc3c2)sc1=S	CHX counter 43, HCV inhibitor inconclusive, Shiga toxin inh 57
Cc1noc(NC(=O)c2ccccc2C(F)(F)F)c1C#N	HCMV inh inconclusive
CCc1ccccc1NC(=O)CN1CCN(C(=O)CNC(=O)c2ccc(-c3ccccc3)cc2)CC1	Pf growth 96h inconclusive, Pf growth 48h inconclusive, HCV inhibitor 11µM (no result: CHX counter, Shiga toxin inh)
COc1ccc(NC(=O)CSc2ccc(-c3cccnc3)nn2)cc1	Pf growth 96h inconclusive, Pf growth 48h inconclusive
O=[N+]([O-])c1ccc(N2CCCCC2)s1	CHX counter 18
O=c1cc(-c2cccc(F)c2)oc2ccccc12	HCV inhibitor inconclusive (no result: Pf growth 96h, CHX counter, Pf growth 48h, Shiga toxin inh)
COc1ccc(C(=O)Cc2cc(OC)c(OC)cc2C(=O)c2ccccc2F)cc1OC	Pf growth 96h inconclusive, Pf growth 48h inconclusive, HCV inhibitor 10µM
CCOC(=O)Nc1ccc2c(c1)N(C(=O)CN1CCN(C)CC1)c1ccccc1CC2	Pf growth 96h inconclusive, Pf growth 48h inconclusive (no result: Shiga toxin inh)
CCOc1ccc(S(=O)(=O)NC2CCCC2)cc1	none
CC1CCn2c(nc3cc(C(=O)NCc4ccc(F)cc4)ccc32)C1 (stereo not given)	none (no result: Pf growth 96h, CHX counter, Pf growth 48h, HCV inhibitor, Shiga toxin inh)
COc1ccc(/C=N/NC(=O)c2ccc[nH]2)cc1	CHX counter 29.3, Shiga toxin inh 77.1
N#Cc1ccc(C(=O)Nc2ccn(-c3ccccc3)n2)cc1	Pf growth 96h inconclusive, HCMV inh -75, Pf growth 48h inconclusive, HCV inhibitor inconclusive
O=C(Nc1ncc(Cc2cccc(Cl)c2)s1)c1ccc([N+](=O)[O-])cc1	Pf growth 96h 13µM, Pf growth 48h inconclusive, HCV inhibitor inconclusive
Cc1ccccc1C(=O)Nc1ccnn1C1CCN(Cc2ccccn2)CC1	Pf growth 96h inconclusive
C[C@H](N)C(=O)NCC(=O)N[C@H]1CSSC[C@@H](C(=O)O)NC(=O)[C@H](CO)NC(=O)[C@H]([C@@H](C)O)NC(=O)[C@H](Cc2ccccc2)NC(=O)[C@H]([C@@H](C)O)NC(=O)[C@H](CCCCN)NC(=O)[C@@H](Cc2c[nH]c3ccccc23)NC(=O)[C@H](Cc2ccccc2)NC(=O)[C@H](Cc2ccccc2)NC(=O)[C@H](CC(N)=O)NC(=O)[C@H](CCCCN)NC1=O	none (no result: Pf growth 96h, HCMV inh, Pf growth 48h, HCV inhibitor)
Cc1ccc(-c2nc(C#N)c(N3CCC(C(N)=O)CC3)o2)cc1	Pf growth 96h inconclusive
CCOC(=O)c1c(C)c(C(=O)NCCc2ccccc2)c(C)n1C	CHX counter 40, Shiga toxin inh 104
CCN1CCN(CC(=O)c2ccc(OC)cc2)CC1	none
O=C(O)/C=C/c1cn(-c2ccccc2)nc1-c1cc2ccccc2oc1=O	CHX counter 22, Shiga toxin inh 41
CN(CC(=O)Nc1c(Cl)cccc1Cl)C(=O)c1ccccc1SCC(=O)N1CCCC1	Pf growth 96h inconclusive
Cc1ccc(C(=O)CSc2ncnc3sc4c(c23)CCC(C)C4)cc1 (stereo not given)	HCMV inh -99, HCV inhibitor inconclusive
O=C(Cc1c[nH]c2ccccc12)N1CCc2ccccc21	Pf growth 96h 10.4µM, CHX counter 30.3, Shiga toxin inh 86.9
COc1ccccc1CNC(=O)CN(C)S(=O)(=O)c1ccc(Br)s1	CHX counter 21, Shiga toxin inh 57
COc1ccc(NC(=O)C2CC(=O)N(CCc3ccc(Cl)cc3)C2)cc1 (stereo not given)	HCMV inh -86.4, Pf growth 48h inconclusive

Assay outcomes deposited in PubChem by National Center for Advancing Translational Sciences (NCATS).
